This note sets out measurements from PubChem BioAssay (EPA / NIEHS).

Assay [1] is described as follows: CCTE_Shafer_MEA_acute_burst_percentage_mean: CCTE's Neural Acute Assay for Percentage of Spikes in a Burst, Shafer Lab (AID 2284017).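 As to AC50: curve fitted for loss of signal so potency reflects decreased burst percentage.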 Summed up: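 Primary rat cortical neurons on 48-well MEA plates, treated on DIV 13 or 15 at 0.03-40 uM. Spikes detected at 8x rms noise at 37C; percent change from 40-min baseline to 40-min post-dose recording, fitted versus DMSO.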

Assay [2] is described as follows: CCTE_Shafer_MEA_acute_burst_percentage_std: CCTE's Neural Acute Assay for Standard Deviation of Burst Percentage, Shafer Lab (AID 2284018).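 Also: fitted in the negative direction so actives lower burst percentage SD.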 Summed up:
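Rat primary cortical neurons on 48-well MEAs, DIV 13 or 15, 37 C. 40-min baseline then 40-min recording with compound (0.03-40 uM); well-level SD of per-electrode burst spike percentage, expressed as percent change from baseline.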

The nature of assay [3]: CCTE_Shafer_MEA_acute_per_network_burst_spike_number_mean: CCTE's Neural Acute Assay for Average Number of Spikes in a Network Burst, Shafer Lab (AID 2284019). In a few lines:
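Rat cortical cultures, DIV 13/15; spike threshold 8x rms noise, 300-5000 Hz band-pass, 12.5 kHz sampling; wells need >/= 10 active electrodes. Compound 0.03-40 uM, 40 min, 37 C; % change vs own baseline, DMSO negative control.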

Assay [4] can be described thus: CCTE_Shafer_MEA_acute_per_network_burst_spike_number_std: CCTE's Neural Acute Assay for Standard Deviation of Number of Spikes in a Network Burst, Shafer Lab (AID 2284020).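 Also: fitted for decrease in spike-number SD versus DMSO so actives lower it.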 In a few lines:
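Rat cortical cultures, DIV 13/15, 37 C; 20-min stabilisation, 40-min baseline, compound 0.03-40 uM, 40-min re-record. Spikes detected at 8x rms noise (300-5000 Hz band-pass). Readout: % change from baseline in per-burst spike-number SD.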

Assay [5] can be described thus: CCTE_Shafer_MEA_acute_per_network_burst_electrodes_number_mean: CCTE's Neural Acute Assay for Mean Number of Electrodes in a Network Burst, Shafer Lab (AID 2284021).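 Also: curves fitted for decreases only so hits reduce electrodes per burst.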 In a few lines: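 Cultures of rat cortex neurons were exposed on DIV 13 or 15 to compounds at 0.03-40 uM in at least three wells each. Activity over 40 min before and 40 min after exposure at 37 C gave the percent change in electrodes per network burst.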

Assay [6] can be described thus: CCTE_Shafer_MEA_acute_network_burst_percentage: CCTE's Neural Acute Assay for Percentage of Network Bursts, Shafer Lab (AID 2284022).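 Also: curves fitted for loss so actives lower network burst percentage.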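 As to outcome: rat primary cortical neuron networks on multiwell MEA recorded 40 min.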 Summed up: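 Cortical neurons from rat were grown over microelectrode arrays and used on day 13 or 15 in vitro. Wells with at least 10 active electrodes received test chemical at 0.03-40 uM. Activity during 40 min of exposure was compared with the preceding 40-min baseline.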

The nature of assay [7]: CCTE_Shafer_MEA_acute_cross_correlation_area: CCTE's Neural Acute Assay for Area of Cross Correlation, Shafer Lab (AID 2284024).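 Also: area under pooled inter-electrode spike cross-correlation near zero lag as percent change from own baseline; curves fitted for loss of cross-correlation area so actives lower synchrony.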 Summed up: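 Acute exposure of mature rat cortical networks (day 13 or 15 post-plating) to 0.03-40 uM compound. Spontaneous spiking on MEA, 40 min pre- and post-dose at 37 C.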
The nature of assay [8]: CCTE_Shafer_MEA_acute_synchrony_index: CCTE's Neural Acute Assay for Synchrony, Shafer Lab (AID 2284027).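 Also: network synchrony index of spontaneous spiking in primary rat cortical neurons on MEAs; fitted for loss of signal so actives lower synchrony relative to DMSO.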 Summed up: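 Acute exposure of rat primary cortical neurons (DIV 13 or 15) at 0.03-40 uM. Synchrony index, 40 min before vs after, as % change relative to DMSO control.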
A short description of assay [9]: CCTE_Shafer_MEA_dev_firing_rate_mean: CCTE's Neural Network Formation Assay for Mean Firing Rate, Shafer Lab (AID 2284031). In a few lines: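 Extracellular spike frequency, AUC over DIV 5–12 recordings, in rat cortical neuron MEA cultures dosed from plating; loss direction vs DMSO.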
A short description of assay [10]: CCTE_Shafer_MEA_dev_per_burst_spike_percent: CCTE's Neural Network Formation Assay for Percent of Spikes in a Burst, Shafer Lab (AID 2284032). In a few lines: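 Value is trapezoidal AUC over recordings on days 5, 7, 9 and 12 of the well-mean fraction of spikes falling in single-electrode bursts; rat cortical cultures exposed continuously from plating, treatment renewed DIV 5 and 9, fitted downward against DMSO.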

Assay [11] is described as follows: CCTE_Shafer_MEA_dev_active_electrodes_number: CCTE's Neural Network Formation Assay for Number of Active Electrodes, Shafer Lab (AID 2284040; active = hit-call score of the fitted dose curve at least 0.9, where 1 is the maximum). In a few lines:
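Developing rat cortical networks on MEAs, exposed DIV 0–12. Value is the AUC of active-electrode counts (≥5 spikes/min) from days 5, 7, 9, 12, relative to DMSO.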

Assay [12] is described as follows: CCTE_Shafer_MEA_dev_burst_rate: CCTE's Neural Network Formation Assay for Burst Rate, Shafer Lab (AID 2284042). In a few lines:
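Primary rat cortical neurons on PEI-coated 48-well MEA plates (laminin added with cells at plating) (16 electrodes/well), exposed from plating to day 12, dosing renewed at DIV 5 and 9. Burst rate averaged over active electrodes, recorded DIV 5, 7, 9, 12, summarized as AUC; loss versus DMSO.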

A short description of assay [13]: CCTE_Shafer_MEA_dev_bursting_electrodes_number: CCTE's Neural Network Formation Assay for Number of Bursting Electrodes, Shafer Lab (AID 2284043; active = hit-call score of the fitted dose curve at least 0.9, where 1 is the maximum). Summed up: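 Rat cortical primary neurons, 48-well MEA, 16 electrodes/well; dosing DIV 0–12, re-dosed with full media change DIV 5, 9. Recordings DIV 5/7/9/12, AxIS adaptive spike detector; bursting electrode = ≥1 burst/2 min. AUC across days; loss of signal vs DMSO.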

The nature of assay [14]: CCTE_Deisenroth_AIME_384WELL_CTox_Active: Cytotoxicity Assessment (CTOX) in CCTE's 384-well Estrogen Receptor Transactivation Assay with AIME metabolic competence (metabolism positive), Deisenroth Lab (AID 2284037; active = hit-call score of the fitted dose curve at least 0.9, where 1 is the maximum;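 also: chemicals first conditioned 2 h by alginate-bound induced rat liver S9 before cells; activity means signal loss indicating cell death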). Summed up: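 Chemicals pre-incubated 2 hours with alginate-immobilised phenobarbital/beta-naphthoflavone-induced male Sprague Dawley rat liver S9, then conditioned medium applied 24 hour to VM7Luc4E2 cells. Viability by fluorogenic protease substrate; 10-point series 0.002 - 200 uM.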

The target of assay [15] is Estrogen receptor (Homo sapiens) (UniProt P03372). As to the kind of experiment: CCTE_Deisenroth_AIME_384WELL_LUC_Active: CCTE's 384-well Estrogen Receptor Transactivation Assay with AIME metabolic competence (ERTA luciferase; metabolism positive), Deisenroth Lab (AID 2284030; active = hit-call score of the fitted dose curve at least 0.9, where 1 is the maximum). In a few lines: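 In this metabolism-positive format, a 2-hour exposure to alginate-immobilized rat S9 precedes a 24 hour luciferase transactivation readout in VM7Luc4E2 cells. Dosing spans 10 concentrations from 0.002 to 200 uM.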
Sequence of Estrogen receptor (Homo sapiens) (P03372 whole entry, looked up): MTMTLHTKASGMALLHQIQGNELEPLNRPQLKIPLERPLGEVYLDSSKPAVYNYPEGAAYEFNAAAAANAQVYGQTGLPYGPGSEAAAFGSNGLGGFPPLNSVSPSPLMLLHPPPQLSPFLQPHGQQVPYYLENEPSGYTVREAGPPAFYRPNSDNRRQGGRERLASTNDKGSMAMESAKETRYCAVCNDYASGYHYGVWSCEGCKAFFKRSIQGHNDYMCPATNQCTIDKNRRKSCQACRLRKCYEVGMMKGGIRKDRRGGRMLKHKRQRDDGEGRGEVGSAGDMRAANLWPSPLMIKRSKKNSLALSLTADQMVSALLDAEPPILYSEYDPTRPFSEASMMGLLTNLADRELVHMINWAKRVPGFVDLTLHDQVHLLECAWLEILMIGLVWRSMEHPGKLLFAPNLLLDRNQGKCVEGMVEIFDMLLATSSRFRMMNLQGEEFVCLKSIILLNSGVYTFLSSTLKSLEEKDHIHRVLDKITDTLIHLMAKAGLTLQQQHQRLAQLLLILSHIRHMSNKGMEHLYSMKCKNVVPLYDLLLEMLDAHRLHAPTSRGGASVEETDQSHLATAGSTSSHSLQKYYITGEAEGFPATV

The nature of assay [16]: CCTE_Deisenroth_AIME_384WELL_CTox_Inactive: Cytotoxicity Assessment (CTOX) in CCTE's 384-well Estrogen Receptor Transactivation Assay without AIME metabolic competence (metabolism negative), Deisenroth Lab (AID 2284039; active = hit-call score of the fitted dose curve at least 0.9, where 1 is the maximum;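 also: cell viability via live-cell protease substrate cleaved to fluorescent probe; cells exposed 24 h to medium preincubated 2 h with alginate-water beads without S9; loss of fluorescence signal means loss of viability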). Summed up: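 VM7Luc4E2 cells, metabolism-negative arm: test chemicals (0.002–200 uM, 10 points) pre-incubated 2 h with alginate-water microspheres, then medium transferred to cells for 24 h. Viability read as protease-substrate cleavage to fluorescent probe; loss-of-signal, bidirectional fitting.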

For assay [17], the target named is Estrogen receptor (Homo sapiens) (UniProt P03372). Kind of assay: CCTE_Deisenroth_AIME_384WELL_LUC_Shift: CCTE's 384-well Estrogen Receptor Transactivation Assay with AIME metabolic competence data shift (ERTA luciferase; difference in metabolism positive and negative), Deisenroth Lab (AID 2284041).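 Also: shift is response with S9 minus without S9 so positive means metabolism raised ER signal.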 Summed up:
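Chemicals (0.002–200 uM, 10 points) pre-incubated 2 h with alginate-encapsulated induced male Sprague Dawley rat liver S9 or S9-free, then medium applied 24 h to VM7Luc4E2 cells; luciferase. Endpoint is per-concentration difference, S9-positive minus negative.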

Assay [18] shares this target. Kind of assay: CCTE_Deisenroth_AIME_384WELL_LUC_Inactive: CCTE's 384-well Estrogen Receptor Transactivation Assay without AIME metabolic competence (ERTA luciferase; metabolism negative), Deisenroth Lab (AID 2284038; active = hit-call score of the fitted dose curve at least 0.9, where 1 is the maximum;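 also: VM7Luc4E2 breast cells given medium preincubated 2 h with S9-free microspheres; hits raise estrogen receptor luciferase signal so potencies reflect agonists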). Summed up: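 Metabolism-negative mode: AIME lids stamped in alginate-water, no hepatic S9. 2 h chemical incubation → medium onto VM7Luc4E2 ERTA, 24 h. Readout luciferase luminescence; gain-of-signal fit vs 17beta-estradiol. Conc. 0.002 - 200 uM.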

Results filed as inconclusive are left out. Some compounds were tested as several samples or in several runs, with calls that do not always agree. Activity calls are given as the source filed them. The calls were made as follows, unless noted: active = hit-call score of the fitted dose curve at least 0.9, where 1 is the maximum; inactive = score below 0.9.

On to `O=P(OC(CCl)CCl)(OC(CCl)CCl)OC(CCl)CCl`, for which the AC50 (in general, the concentration at which the activity in the assay is half-maximal) in assay [1] was 23.1 µM (active); in assay [2], 31.6 µM (active); in assay [8], 23 µM (active). The result in assay [1], in assay [2], in [3], in assay [4], in assay [5] and in assay [6] was inactive. In addition, the result in assay [7], in [8], in assay [9], in assay [10], in [11] and in [12] was inactive. Further, the compound was called inactive in assay [13].

On to `CCCN(C1CCN(C(=O)C2CCNCC2)CC1)[C@@H]1CCc2ccc(OC)cc2C1`, for which the AC50 was 11.3 µM (active) in assay [1]; 33.1 µM (active) in assay [2]; 5 µM (active) in [5]; 7.55 µM (active) in assay [6]; 17.7 µM (active) in assay [8]. Moreover, the compound was called inactive in assay [3], in assay [4], in assay [7] and in assay [14].

Take `COc1ccc2sc(C(=O)Nc3nnn[nH]3)c(OC(C)C)c2c1`: the call in [1], in [2], in assay [3], in assay [4], in assay [5] and in [6] was inactive. Moreover, the call in [7], in assay [8], in [15], in assay [16] and in assay [17] was inactive. Besides, the AC50 in assay [14] was 45 µM (active).

`CCOC(=O)c1ccc(C2CCC(NC[C@H](O)COc3ccc(O)c(NS(C)(=O)=O)c3)CC2)cc1` (some centres undefined): the AC50 in [1] is 30.2 µM (active); in [8] it was 28.8 µM (active); in assay [14], 100 µM (active); in [16] it was 128 µM (active). In addition, the compound was classed as inactive in [2], in assay [3], in assay [4], in [5], in assay [6] and in assay [7].

As for `O=C(O)c1cc(N=Nc2ccc(S(=O)(=O)Nc3ccccn3)cc2)ccc1O`, the outcome in assay [1], in assay [2], in [3], in assay [4], in [5] and in [6] was inactive. Besides, the outcome in [7] and in assay [8] was inactive. Also, the AC50 in assay [14] is 100 µM (active); in assay [16], 49.7 µM (active).

`O=c1n(CC2CO2)c(=O)n(CC2CO2)c(=O)n1CC1CO1` (centres undefined): the result in [15] and in assay [18] was inactive. The AC50 in assay [14] is 136 µM (active); in assay [16], 100 µM (active).

On to `CCCCC(CC)COC(=O)CCCCCCCCC(=O)OCC(CC)CCCC` (centres undefined), for which the result in [1], in [2], in [3], in assay [4], in [5] and in [6] was inactive. Also, the compound was classed as inactive in [7] and in assay [8].
